# CtBP-E1A inh: blocks the CtBP interaction with E1A; actives 0.49% (n = 340,000); AID 651724; AlphaScreen GST-E1A/His-CtBP binding, 1536-well; hits give low values; activity change, % (no concentration beside the values); in the data active means activity change below about -65%; inconclusive means mostly about -30% to -63%
#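 Protein mix (5X: 125 nM each GST-E1A, His-CtBP) was incubated with pinned compound 2 h at 37 deg C in dark, in 50 mM Tris pH 8.0 buffer with 300 mM NaCl. Glutathione donor and nickel acceptor beads followed; AlphaScreen signal read after 1 h.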
# Six1-Eya2 inh: inhibitors of human Six1/Eya2 interaction | actives 0.56% (n = 360,000) | AID 651725 | AlphaScreen GST-Six1/His-Eya2 binding, biochemical; hits give low values | activity change, % (concentration not given with the values) | Q15475+O00167; in the data active means activity change below about -65%; inconclusive means mostly about -30% to -63%
# Target sequence (O00167 whole entry, looked up): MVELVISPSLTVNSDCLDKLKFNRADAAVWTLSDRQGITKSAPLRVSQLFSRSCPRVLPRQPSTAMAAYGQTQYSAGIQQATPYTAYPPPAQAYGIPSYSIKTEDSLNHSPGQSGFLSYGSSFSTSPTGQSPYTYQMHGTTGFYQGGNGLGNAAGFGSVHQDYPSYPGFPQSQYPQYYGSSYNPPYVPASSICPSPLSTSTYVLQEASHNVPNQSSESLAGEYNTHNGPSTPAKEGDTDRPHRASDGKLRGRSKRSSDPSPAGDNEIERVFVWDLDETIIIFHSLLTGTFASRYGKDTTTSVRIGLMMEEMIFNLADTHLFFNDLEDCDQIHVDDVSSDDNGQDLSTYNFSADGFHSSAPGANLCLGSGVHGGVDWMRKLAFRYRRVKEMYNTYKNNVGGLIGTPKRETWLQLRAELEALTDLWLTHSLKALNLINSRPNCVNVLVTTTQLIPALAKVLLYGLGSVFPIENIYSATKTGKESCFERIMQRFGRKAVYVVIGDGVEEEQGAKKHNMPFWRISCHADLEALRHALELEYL
# Target sequence (Q15475 whole entry, looked up): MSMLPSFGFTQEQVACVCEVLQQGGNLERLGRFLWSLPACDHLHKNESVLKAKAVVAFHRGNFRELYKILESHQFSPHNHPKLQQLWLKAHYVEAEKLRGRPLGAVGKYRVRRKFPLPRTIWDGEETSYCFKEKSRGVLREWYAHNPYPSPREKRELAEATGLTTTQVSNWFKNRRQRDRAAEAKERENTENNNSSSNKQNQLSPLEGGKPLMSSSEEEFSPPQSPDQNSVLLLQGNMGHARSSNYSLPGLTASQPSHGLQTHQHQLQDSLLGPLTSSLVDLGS
#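 AlphaScreen with GST-Six1 and His-Eya2 (5X mix: 250 nM and 500 nM), glutathione donor and nickel acceptor beads; buffer 50 mM Tris pH 8.0, 300 mM NaCl, 1 mM TCEP; 1 h at 37 C in the dark.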
# TDP1 inh: inhibitors of human tyrosyl-DNA phosphodiesterase TDP1. Q9NUW8. actives 0.28% (n = 350,000). Potency, µM (titrated, usually from 130 µM), for inactives: top-dose activity change, negative = inhibition, hits mostly inhibitors. recombinant TDP1, AlphaScreen DNA substrate cleavage; further: potency means the concentration at half of the fitted maximal effect; nearly all actives have a fitted effect of over 40% in size
#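 Recombinant E. coli-expressed Tdp1 (1 nM) preincubated with compound 15 min at RT, then 5'-biotin/3'-phosphotyrosine-FITC DNA substrate (15 nM) added for 5 min. AlphaScreen beads (10 ug/ml) added, 10 min RT; tyrosine-FITC cleavage read as signal loss.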
# DT40 TDP1 CPT: growth inhibition of DT40 Tdp1-/-;hTDP1 cells with camptothecin (screen for TDP1 inhibitors); actives 12% (n = 420,000); AID 686979; chicken DT40 Tdp1-/-;hTDP1 cells + 20 nM CPT, ATP luminescence, 48 h; Potency, µM (series often up to 46.2 µM), for inactives: top-dose activity change, negative = growth inhibition, most hits filed as inhibitors; further: potency means the concentration at half of the fitted maximal effect; nearly all actives have a fitted effect of over 55% in size
#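 Chicken DT40 Tdp1-/- cells complemented with human TDP1, 400 cells/well, exposed to compounds plus 20 nM camptothecin for at least 48 h at 37 C; viability read as ATP content by CellTiter-Glo luminescence.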
# DT40 TDP1 no CPT: qHTS for Inhibitors of human tyrosyl-DNA phosphodiesterase 1 (TDP1): qHTS in cells in absence of CPT; Potency, µM (top dose mostly 46.2 µM), without a hit: at the top dose activity change, negative = growth inhibition, usual class: inhibitors; actives 15% (n = 420,000); AID 686978, 2013; DT40 Tdp1-/- hTDP1 cells, no CPT, ATP luminescence, 48 h; further: potency means the concentration at half of the fitted maximal effect; nearly all actives have a fitted effect of over 55% in size
#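 Chicken DT40 Tdp1-/- cells stably complemented with human TDP1 were seeded at 400 cells/well with DMSO in place of 20 nM camptothecin. After compound pinning, cells grew at least 48 hr at 37 °C; viability read by CellTiter-Glo luminescence.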
# IL1B secr inh: inflammasome signaling inhibition, IL-1 beta readout. THP-1 LPS/ATP IL-1B secretion, AlphaLISA, 16 h; hits give low values. activity change, % at 57.5 µM. actives 4.7% (n = 360,000); in the data active means activity change below about -50%; inconclusive means mostly about -30% to -49%
#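 THP-1 cells pretreated 1 hr with compounds (up to 57.5 uM final), then stimulated with LPS (250 ng/mL final) plus ATP (1.25 mM final); secreted IL-1B measured by AlphaLISA after 16 hr, decreased signal indicating inhibition.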
# * = called active by the depositor; ? = inconclusive; / = not tested or not shown; [ ] = dose if it differs, or a comment. Rows were chosen to be rich in hits. Some 18% of all compounds tested hit in one or more screens of this group. Unless noted, the call rests on the fitted dose curve; in most records, active means well fitted curve in the direction sought with a large enough effect; inconclusive means small, poorly fitted or top-dose-only effect, or another doubt; inactive means no such curve, though single readings can be large; an effect the other way counts as inactive or inconclusive. On the % scale 0 is the no-effect control and ±100 the full control effect.
SMILES,CtBP-E1A inh,Six1-Eya2 inh,TDP1 inh,DT40 TDP1 CPT,DT40 TDP1 no CPT,IL1B secr inh
Cc1cn(-c2ccc(Br)cc2)[nH]c1=O,-8.6,-4.4,5.3%,-24.6%,-12.4%,-3.0
Cc1c(NC(=O)CN2C(=O)NC3(CCCCC3C)C2=O)cccc1[N+](=O)[O-] (centres undefined),1.6,0.0,0.8%,-12.8%,7.1%,7.2
Cc1ccc(-c2noc(C3CCN(C(=O)Nc4ccc(C#N)cc4)CC3)n2)o1,-2.9,-4.7,5.0%,23.1µM*,?,-7.7
COc1ccc(OCC(=O)N2CCN(C(=O)c3ccc([N+](=O)[O-])cc3)CC2)cc1,0.2,-1.5,-1.2%,1.4%,-11.1%,0.0
CCOC(=O)N1CCN(C(=O)Nc2sc3nc4n(c(=O)c3c2C)CCC(C)CC4)CC1 (centres undefined),0.0,-14.0,2.0%,?,?,-5.5
CC1C(=O)N(Cc2cn(Cc3ccco3)nn2)CCS(=O)(=O)N1Cc1ccc(-c2ccc(Cl)c(Cl)c2)cc1 (centres undefined),-0.8,-3.6,/,14.6µM*,8.2µM*,-51.4*
CCCc1cc(=O)oc2c3c(c4c(c12)OC(C)(C)C=C4)OC(C)C(C)C3O (centres undefined),22.2,15.1,0.0%,8.2µM*,6.51µM*,-71.4*
COc1cccc(C2=NOC(C(=O)Nc3ccc4c(c3)OCO4)C2)c1 (centres undefined),-5.7,-7.2,2.5%,-14.3%,-9.7%,0.0
COC(=O)c1cccc(C23CC4(C2)[C@H](CN(C)[C@@H]4c2ccccc2)C3c2ccc(C(F)(F)F)cc2)c1 (some centres undefined),/,-6.5,6.9%,?,?,7.3
Cc1ccc(OCc2nnc(SCc3cc(=O)[nH]c4ccccc34)o2)cc1,-4.7,-3.2,3.9%,-4.4%,-20.1%,100.4
Cc1cc(C)cc(S(=O)(=O)Nc2cccc(-c3ccc(N4CCOCC4)nn3)c2)c1,/,/,4.1%,?,-28.5%,/
COCCn1c(C)cc(/C=N/NC(=O)c2cccnc2)c1C,3.0,2.4,2.6%,0.1%,-10.4%,31.4
COC(=O)[C@]1(C)CCC[C@@]2(C)C3CC[C@@]4(C)C[C@]3(CCC21)CC(=O)N4Cc1ccc(OC)cc1 (some centres undefined),-5.4,-10.2,0.8%,11.6µM*,6.51µM*,?
COc1cc(/C=N\Nc2nc3ccccc3[nH]2)cc(OC)c1OC,-16.0,-19.5,-7.6%,20.6µM*,11.6µM*,0.0
CCC1CCCCN1Cc1nc2c(c(=O)n(C)c(=O)n2C)n1CCC(C)C (centres undefined),2.6,0.9,0.0%,16.4µM*,14.6µM*,20.4
O=C(C1CC1)N1CCN(c2nc3ccc(F)cc3s2)CC1,/,/,2.6%,?,?,/
CC(C(=O)NCCS(=O)(=O)c1ccc(Br)cc1)S(=O)(=O)c1ccc(Cl)cc1 (centres undefined),-13.4,5.7,/,-1.8%,?,-50.5*
CNc1ccccc1C(=O)OCC(=O)Nc1ccc2c(c1)OCO2,11.8,4.1,-1.7%,-10.2%,-3.8%,-17.7
CC(=O)n1nc2nc(C)cc(C)c2c1N,1.5,-0.7,3.1%,-15.8%,1.8%,35.2
CCc1sc(C(=O)Nc2ccc3nc(C)sc3c2)cc1C,-23.1,-23.0,0.1%,?,?,-51.9*
CCOC(=O)N1CCN(C(=O)CSc2ccc(-c3ccncc3)nn2)CC1,4.4,17.3,-2.6%,-7.5%,-4.0%,88.0
O=C(N/N=C\c1cccc(F)c1)c1ccc(Cn2cc(Br)c([N+](=O)[O-])n2)o1,-3.7,5.7,-3.0%,-22.2%,-0.2%,?
CC1CC(OC(=O)C(O)c2ccccc2)CC(C)(C)C1 (centres undefined),/,/,4.3%,?,7.5µM*,/
COc1ccc(-c2c3c(=O)n(C)c(=O)n(C)c3c3c(-c4ccccc4)nc4ccccc4n23)cc1,/,/,-2.1%,-2.6%,2.31µM*,/
CN1CC(O)(C(O)C(O)C(O)CO)SC1=S (centres undefined),-1.0,-0.5,/,4.1%,4.5%,11.5
SMILES,CtBP-E1A inh,Six1-Eya2 inh,TDP1 inh,DT40 TDP1 CPT,DT40 TDP1 no CPT,IL1B secr inh
Cc1ccccc1NC(=O)c1ccc2ccccc2c1,-8.4,9.1,/,-17.1%,-9.6%,-3.8
CN(C)/C=C/C(=O)c1ccc2noc(-c3ccccc3)c2c1,-4.1,-5.1,/,?,?,-52.4*
CC(C)(C)C(=O)OCCNc1nc(-c2ccccc2)nc2ccccc12,0.1,0.9,0.0%,?,20.6µM*,-54.1*
CCN(CC)S(=O)(=O)c1ccc(N2CCOCC2)c(NC(=O)c2ccc3ccccc3c2)c1,0.1,0.5,2.4%,?,20.6µM*,8.0
COc1ccc2c3c(cccc13)C(=O)CC2,8.4,11.8,/,18.4µM*,20.6µM*,?
O=C1NC(=Nc2ccccc2Cl)S/C1=C\c1ccc(C(=O)O)cc1,/,-5.7,/,7.5%,-6.7%,-2.7
COc1ccc(NC(=O)[C@@H]2CCCN2S(=O)(=O)c2ccc(Cl)cc2)cc1,-1.0,-8.5,-0.1%,?,?,-2.7
COc1ccc2c(=O)c3c(=O)n(-c4ccc(C)cc4)c(-c4ccccc4)nc3oc2c1,/,/,0.0%,/,/,/
CCOC(=O)c1c(C)nc2ccccc2c1-c1ccccc1,12.7,18.9,0.0%,?,18.4µM*,-1.2
O=C(NC1CCCC1)C(c1ccncc1)N(Cc1ccccc1)C(=O)c1ccc(-c2ccccc2)[nH]1 (centres undefined),-24.6,-27.3,-1.1%,20.6µM*,16.4µM*,-79.2*
CCOC(=O)C1=C(c2ccccc2)N=c2s/c(=C\c3cccc(O)c3)c(=O)n2C1c1cccs1 (centres undefined),-1.0,-7.6,8.7%,?,25.9µM*,-75.0*
Cc1ccc(OCC(=O)Nc2ccc3c(c2)nc(CCN2CCN(c4ccccn4)CC2)n3C)cc1,-7.2,-19.3,/,23.1µM*,20.6µM*,47.8
CCN(CC)C(=O)C(=O)N/N=C/c1cccs1,-3.1,-3.9,-5.2%,-18.5%,5.7%,18.4
Cc1nc2nc[nH]n2c(=O)c1CCOC(=O)c1c(F)cccc1F,-0.8,-3.5,1.2%,-3.9%,?,15.6
CC(C)(C)n1nnnc1C(c1cccnc1)N(Cc1ccccc1)Cc1ccco1 (centres undefined),-21.5,-2.3,5.4%,?,?,-20.3
CCOC(=O)c1cnc(Nc2nc3ccccc3o2)nc1CN1CCN(C)CC1,-84.7*,-86.9*,14.5%,18.4µM*,13µM*,89.1
COc1ccccc1CNC(=O)CSc1ccc(-c2ccccn2)nn1,/,-67.4*,0.0%,-26.9%,?,-5.6

# Source: PubChem BioAssay (National Center for Advancing Translational Sciences (NCATS))
